The record followed here is PubChem BioAssay (NCATS).

Structures are written as SMILES. Records with an inconclusive call do not appear. A number with no mark means an inactive call. Activity calls are given as the source filed them. Calls come from the whole dose curve; as a rule, active = well fitted curve in the direction sought with a large enough effect; inconclusive = small, poorly fitted or top-dose-only effect, or another doubt; inactive = no such curve, though single readings can be large; an effect the other way counts as inactive or inconclusive.

Assay [1] has as its target Rap guanine nucleotide exchange factor 3 (Homo sapiens) (UniProt O95398). Description: Confirmatory qHTS for antagonist of cAMP-regulated guanine nucleotide exchange factor 3 (EPAC1) (AID 1645880). Note: nearly all actives have a fitted effect of over 55% in size. Note: potency is the fitted concentration of half-maximal effect. In short, it runs like this: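 Released BODIPY-GDP fluoresces less than Rap1-bound BODIPY-GDP; the signal is followed at 480/540 nm at 5-min intervals over 30 min, after 5 min at room temperature. Reactions contain 100 nM EPAC1, 250 nM RAP1B-BODIPY-GDP and 50 uM GDP; results are normalized to ATA and DMSO.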
For orientation: Quantitative high-throughput screening tests each substance at several concentrations.

Assay [2] shares this target. As to the kind of experiment: Confirmatory qHTS for agonist of cAMP-regulated guanine nucleotide exchange factor 3 (EPAC1) (AID 1645881).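 Note: EPAC1 catalysed release of BODIPY-GDP from Rap1B seen as fluorescence loss; 100% = effect of cAMP agonist control; nearly all actives have a fitted effect of over 75% in size.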
Assay [3] deals with Rap guanine nucleotide exchange factor 4 (Homo sapiens) (UniProt Q8WZA2). As to the kind of experiment: Confirmatory qHTS for agonist of cAMP-regulated guanine nucleotide exchange factor 4 (EPAC2) (AID 1645884).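 Note: nucleotide exchange releases bodipy-GDP from Rap1 and this lowers its fluorescence; % is set by controls: 0 for no effect and ±100 for the full control effect; nearly all actives have a fitted effect of over 65% in size.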
Chain of Rap guanine nucleotide exchange factor 4 (Homo sapiens) (Q8WZA2 whole entry, looked up): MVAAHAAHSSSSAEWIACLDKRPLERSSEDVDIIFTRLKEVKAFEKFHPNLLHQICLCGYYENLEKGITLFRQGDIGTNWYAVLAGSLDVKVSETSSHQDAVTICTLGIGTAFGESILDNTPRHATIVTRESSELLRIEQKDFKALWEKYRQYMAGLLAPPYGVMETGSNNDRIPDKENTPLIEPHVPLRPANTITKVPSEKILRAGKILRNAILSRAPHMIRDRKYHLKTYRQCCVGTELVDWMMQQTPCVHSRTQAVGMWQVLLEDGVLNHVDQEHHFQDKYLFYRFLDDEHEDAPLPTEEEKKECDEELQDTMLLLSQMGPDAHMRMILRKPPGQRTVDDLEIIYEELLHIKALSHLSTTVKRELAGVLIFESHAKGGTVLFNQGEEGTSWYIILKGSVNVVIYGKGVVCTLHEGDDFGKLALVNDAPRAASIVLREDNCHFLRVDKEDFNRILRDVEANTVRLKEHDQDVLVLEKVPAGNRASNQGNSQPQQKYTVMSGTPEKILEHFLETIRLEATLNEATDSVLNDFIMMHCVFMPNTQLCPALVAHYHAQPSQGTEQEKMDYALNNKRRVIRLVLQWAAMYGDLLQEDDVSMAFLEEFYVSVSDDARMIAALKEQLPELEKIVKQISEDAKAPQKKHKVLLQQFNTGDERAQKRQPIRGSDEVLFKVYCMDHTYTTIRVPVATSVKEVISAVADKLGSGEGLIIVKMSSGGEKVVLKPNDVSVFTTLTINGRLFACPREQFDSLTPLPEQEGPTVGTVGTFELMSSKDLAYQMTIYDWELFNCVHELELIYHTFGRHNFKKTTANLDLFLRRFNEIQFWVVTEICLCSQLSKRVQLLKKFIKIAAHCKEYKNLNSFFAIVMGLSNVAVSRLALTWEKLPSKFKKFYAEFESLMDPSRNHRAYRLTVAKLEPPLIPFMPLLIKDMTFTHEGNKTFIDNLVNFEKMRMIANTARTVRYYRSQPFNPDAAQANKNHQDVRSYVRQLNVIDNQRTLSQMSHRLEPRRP
The target is the same in assay [4]. Description: Confirmatory qHTS for antagonist of cAMP-regulated guanine nucleotide exchange factor 4 (EPAC2) (AID 1645885). For activity change, negative = inhibition: % is set by controls: 0 for no effect and ±100 for the full control effect. Note: nearly all actives have a fitted effect of over 25% in size. Note: potency is the fitted concentration of half-maximal effect.
The target of assay [5] is Rap guanine nucleotide exchange factor 3 (Homo sapiens) (UniProt O95398). As to the kind of experiment: Counterscreen qHTS for antagonist of cAMP-regulated guanine nucleotide exchange factor 3 (EPAC1) (AID 1645888). Note: % of control where 0% means no effect. In short, it runs like this:
(§1)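 Rap1B-BODIPY-GDP 250 nM + GDP 50 uM; cpds 7-pt, final 9.74 nM–152 uM (activator mode) or from 7.32 nM upwards (inhibitor mode); RT; FI 480/540 nm at 5 and 30 min, then ± cAMP, reread.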
(The purpose of a counterscreen is to sort out artefacts and off-target activity.)

The target is the same in assay [6]. As to the kind of experiment: Counterscreen qHTS for agonist of cAMP-regulated guanine nucleotide exchange factor 3 (EPAC1) (AID 1645889). Note: % of control where 0% means no effect; nearly all actives have a fitted effect of over 40% in size. In short, it runs like this:
as §1

Chain of Rap guanine nucleotide exchange factor 3 (Homo sapiens) (O95398 whole entry, looked up): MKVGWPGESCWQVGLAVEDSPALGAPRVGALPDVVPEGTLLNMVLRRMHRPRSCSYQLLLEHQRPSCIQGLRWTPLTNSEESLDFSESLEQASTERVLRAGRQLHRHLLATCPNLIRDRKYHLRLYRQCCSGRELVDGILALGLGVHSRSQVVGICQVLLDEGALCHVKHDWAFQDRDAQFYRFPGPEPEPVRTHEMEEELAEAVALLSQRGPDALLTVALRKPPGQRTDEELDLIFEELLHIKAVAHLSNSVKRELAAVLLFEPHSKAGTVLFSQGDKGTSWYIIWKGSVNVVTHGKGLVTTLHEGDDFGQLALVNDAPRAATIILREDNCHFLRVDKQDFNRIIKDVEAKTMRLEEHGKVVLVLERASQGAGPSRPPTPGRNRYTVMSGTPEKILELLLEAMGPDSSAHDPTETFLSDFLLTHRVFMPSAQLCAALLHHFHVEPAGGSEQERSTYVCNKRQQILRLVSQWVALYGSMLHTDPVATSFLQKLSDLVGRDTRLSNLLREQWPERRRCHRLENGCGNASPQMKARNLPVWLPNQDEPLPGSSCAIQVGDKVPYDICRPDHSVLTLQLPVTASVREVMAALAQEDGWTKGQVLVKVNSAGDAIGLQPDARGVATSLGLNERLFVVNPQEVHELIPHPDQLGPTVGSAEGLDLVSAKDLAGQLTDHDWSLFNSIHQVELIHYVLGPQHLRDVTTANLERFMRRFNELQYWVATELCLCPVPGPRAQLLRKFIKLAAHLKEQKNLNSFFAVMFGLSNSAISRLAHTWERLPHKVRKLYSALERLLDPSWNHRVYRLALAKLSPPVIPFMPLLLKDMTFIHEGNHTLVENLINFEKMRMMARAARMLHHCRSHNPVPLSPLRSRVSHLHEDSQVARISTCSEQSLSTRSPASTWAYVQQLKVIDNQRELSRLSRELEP

With `Cc1ccc2nc(NC(=O)CSc3ncnc4c3oc3ccccc34)sc2c1`, the Potency result in assay [1], in assay [2], in assay [3], in assay [4], in assay [5] and in assay [6] was “inactive” throughout.
For the compound `CCn1c(CNC(=O)COC)nc2ccccc21`, the Potency result in assay [1], in assay [2] and in assay [4] was “inactive” throughout. In addition, the activation in assay [3] is 3.77% [at 17.1 µM, percent relative to cAMP agonist control]; in assay [6], 4.54% [at 30.8 µM]. Moreover, the activity change, negative = inhibition in assay [5] is -4.31% [at 30.8 µM].
On to `CCc1nc2c(OCCOc3ccc(F)cc3)cccn2c1N(C)C(=O)c1ccc(OC)cc1`, for which the Potency result in assay [1], in assay [2] and in assay [4] was “inactive” throughout. In addition, the activation was 3.55% [at 17.1 µM, percent relative to cAMP agonist control] in assay [3] and 11.5% [at 30.8 µM] in assay [6]. The activity change, negative = inhibition in assay [5] was -15.6% [at 30.8 µM].
Consider `C(=N\N1CCN(C(c2ccccc2)c2ccccc2)CC1)/c1ccc2c(c1)OCO2`, for which the Potency result in assay [1], in assay [2], in assay [3], in assay [5] and in assay [6] was “inactive” each time. For the same compound, the Potency in assay [4] was 84.9 µM (active).
With `CN1C(=O)C2(C(C#N)=C(N)N(c3cc(Cl)cc(Cl)c3)C3=C2C(=O)CC(C)(C)C3)c2ccccc21` (stereo not given), the Potency result in assay [1], in assay [2], in assay [3], in assay [4], in assay [5] and in assay [6] was “inactive” each time.
As to `CC(C)(C)c1ccc(CC(=O)N2CCC2(C)C(=O)NS(=O)(=O)c2ccccc2)cc1` (stereo not given), the Potency result in assay [1], in assay [2] and in assay [4] was “inactive” throughout. Moreover, the activation in assay [3] is 0.17% [at 17.1 µM, percent relative to cAMP agonist control]; in assay [6], 19.6% [at 30.8 µM]. For the same compound, the activity change, negative = inhibition in assay [5] was -2% [at 30.8 µM].
As to `Cc1cn(S(=O)(=O)c2ccccc2[N+](=O)[O-])cn1`, the Potency entry in assay [1], in assay [2] and in assay [4] was “inactive” each time. The activation in assay [3] was 0.773% [at 17.1 µM, percent relative to cAMP agonist control]; in assay [6], -4.19% [at 30.8 µM]. Further, the activity change, negative = inhibition in assay [5] is -3.67% [at 30.8 µM].
Take `C/C(=C\c1ccco1)CN1CCN(Cc2ccc(C)o2)C(CCO)C1` (stereo not given): the Potency entry in assay [1], in assay [2], in assay [3], in assay [4], in assay [5] and in assay [6] was “inactive” throughout.
For `O=CN(CCN(C=O)CN1CCCCC1)CN1CCCCC1`, the Potency entry in assay [1], in assay [2], in assay [3], in assay [4], in assay [5] and in assay [6] was “inactive” throughout.
Regarding `O=C(NCCS(=O)(=O)N1CCN(c2cccc(Cl)c2)CC1)c1ccc2c(c1)OCO2`, the Potency entry in assay [1], in assay [2], in assay [3], in assay [4], in assay [5] and in assay [6] was “inactive” in each case.
Take `COc1cc2ccccc2cc1C(=O)N1CCc2ccccc21`: the Potency result in assay [1], in assay [2], in assay [3], in assay [5] and in assay [6] was “inactive” in each case. Moreover, in assay [4], the Potency is 7.57 µM (active).
In the case of `Cc1ccc(-c2csc(N=C(N)N)n2)cc1`, the Potency entry in assay [1], in assay [2] and in assay [4] was “inactive” in each case. Besides, the activation was 2.77% [at 17.1 µM, percent relative to cAMP agonist control] in assay [3] and 9.63% [at 30.8 µM] in assay [6]. The activity change, negative = inhibition in assay [5] was -10% [at 30.8 µM].
Turning to `O=C(NC1CCC(O)CC1)c1cccc2cccnc12` (stereo not given), the Potency result in assay [1], in assay [2], in assay [3], in assay [4], in assay [5] and in assay [6] was “inactive” throughout.
As for `Cc1ccc(S(=O)(=O)Nc2ccccc2N2CCCCC2)cc1`, the Potency result in assay [1], in assay [2] and in assay [4] was “inactive” in each case. Moreover, the activation was 1.85% [at 17.1 µM, percent relative to cAMP agonist control] in assay [3] and 18.9% [at 30.8 µM] in assay [6]. In assay [5], the activity change, negative = inhibition was -22.5% [at 30.8 µM].
Consider `Cc1cc(S(=O)(=O)Nc2ccccc2C)ccc1F`, for which the Potency result in assay [1], in assay [2], in assay [3], in assay [5] and in assay [6] was “inactive” throughout. Also, the Potency in assay [4] is 13.5 µM (active).
Take `Cc1ccc(CNS(=O)(=O)c2ccc(-n3cnnn3)c(C)c2)cc1`: the Potency result in assay [1], in assay [2] and in assay [4] was “inactive” in each case. Also, the activation was 4.56% [at 17.1 µM, percent relative to cAMP agonist control] in assay [3] and 5.31% [at 30.8 µM] in assay [6]. Also, the activity change, negative = inhibition in assay [5] is 3.48% [at 30.8 µM].
For `Cc1cc(C)c(C)c(S(=O)(=O)Nc2cccc(S(=O)(=O)Nc3ccccc3C(=O)O)c2)c1C`, in assay [1], the Potency was 39.8 µM (active). Also, the Potency entry in assay [2] and in assay [4] was “inactive” in each case. The activation in assay [3] was 4.6% [at 17.1 µM, percent relative to cAMP agonist control]; in assay [6] it was 0.792% [at 30.8 µM]. The activity change, negative = inhibition in assay [5] is -6.25% [at 30.8 µM].
`Cc1ccc(NC(=O)CSc2ncn[nH]2)cc1C`: the Potency entry in assay [1], in assay [2], in assay [3], in assay [4], in assay [5] and in assay [6] was “inactive” throughout.
Turning to `Cc1ccc2nc(-c3ccc(NC(=O)c4ccco4)cc3)[nH]c2c1`, the Potency result in assay [1], in assay [2] and in assay [4] was “inactive” throughout. For the same compound, the activation in assay [3] was 7.16% [at 17.1 µM, percent relative to cAMP agonist control]; in assay [6], 29.2% [at 30.8 µM]. The activity change, negative = inhibition in assay [5] was -13% [at 30.8 µM].
On to `COc1cccc(CC(=O)Nc2ccc(S(=O)(=O)Nc3nccs3)cc2)c1`, for which the Potency result in assay [1], in assay [2] and in assay [4] was “inactive” in each case. In addition, the activation in assay [3] was -3.47% [at 17.1 µM, percent relative to cAMP agonist control]; in assay [6], 9.39% [at 30.8 µM]. The activity change, negative = inhibition in assay [5] was -17.8% [at 30.8 µM].
